This note sets out measurements from PubChem BioAssay (Tox21).

Inconclusive results are not listed. Where a call stands in place of a potency, no number is given. The source holds several records for some structures; these can differ, active in one and inactive in another. The source made the active and inactive calls. Unless noted, the call rests on the fitted dose curve; in most records, active means well fitted curve in the direction sought with a large enough effect in the repeat runs; inconclusive means weak or mixed curves; inactive means no such curve, though single readings can be large; an effect the other way counts as inactive or inconclusive.
Potency means the concentration at half of the fitted maximal effect.

Nuclear receptor subfamily 1 group I member 3 (Homo sapiens), sequence (Q14994 whole entry, looked up): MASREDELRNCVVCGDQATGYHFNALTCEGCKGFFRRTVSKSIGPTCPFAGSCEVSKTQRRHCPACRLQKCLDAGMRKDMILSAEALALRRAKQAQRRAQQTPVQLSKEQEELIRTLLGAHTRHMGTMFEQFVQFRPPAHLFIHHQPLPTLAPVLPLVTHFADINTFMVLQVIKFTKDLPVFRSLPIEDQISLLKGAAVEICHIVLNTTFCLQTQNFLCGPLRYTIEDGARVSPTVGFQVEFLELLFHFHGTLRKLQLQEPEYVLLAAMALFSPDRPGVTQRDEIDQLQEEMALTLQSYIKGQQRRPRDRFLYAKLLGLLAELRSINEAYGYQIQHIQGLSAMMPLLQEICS

The first test has as its target Nuclear receptor subfamily 1 group I member 3 (Homo sapiens) (UniProt Q14994). The experiment in a line: qHTS assay to identify small molecule antagonists of the constitutive androstane receptor (CAR) signaling pathway (AID 1224838).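 Further: HepG2 cells stably expressing hCAR with CYP2B6 luciferase reporter stimulated by CITCO; nearly all actives have a fitted effect of over 40% in size.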 The following applies: HepG2-CYP2B6-hCAR luciferase, CITCO-stimulated, 24 h; series mostly up to 92.4 µM. In short, it runs like this: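 Antagonist mode used CITCO at a final 50 nM to activate CAR in human hepatoma HepG2 cells carrying stable hCAR and a 2.2 kb CYP2B6 promoter-luciferase construct. Compounds were tested at 15 concentrations over 24 h, with luminescence as the end point.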
Turning to `Nc1ccc(Cc2ccc(N)c(Cl)c2)cc1Cl`, the Potency entry was “inactive”.

Take `CCCCCCCCc1ccc(O)cc1`: the Potency entry is “inactive”.

Turning to `CC1(c2ccc(Oc3ccccc3)cc2)OC(=O)N(Nc2ccccc2)C1=O` (centres undefined), the Potency result was “inactive”.

`CC(C)(C)C(O)/C(=C\c1ccc(Cl)cc1Cl)n1cncn1` (centres undefined): the Potency entry was “inactive”.

In the case of `Nc1ccc(Sc2ccc(N)cc2)cc1`, the Potency result was “inactive”.

For the molecule `O=CC(Br)(Br)Br`, the Potency was 30.5 µM (active).

In the case of `O=C(CCl)C(Cl)Cl`, the Potency is 13.8 µM (active).

Turning to `CC(C)(C)c1cc([N+](=O)[O-])cc(C(C)(C)C)c1O`, the Potency is 27.3 µM (active).

`Oc1c(Br)c(Br)c(Br)c(Br)c1Br`: the Potency entry is “inactive”.

On to `CC(C)N1C(=O)N(c2ccccc2)CSC1=NC(C)(C)C`, for which the Potency result is “inactive”.

Turning to `N#Cc1ccc(O)cc1`, the Potency entry is “inactive”.

Regarding `CCCCOCN(C(=O)CCl)c1c(CC)cccc1CC`, the Potency result is “inactive”.

With `CC(C)Oc1cccc(NC(=O)c2ccccc2C(F)(F)F)c1`, the Potency result is “inactive”.

Consider `Clc1ccc(CO/N=C(\Cn2ccnc2)c2ccc(Cl)cc2Cl)c(Cl)c1`, for which the Potency result was “inactive”.

With `CCCOCC(=Nc1ccc(Cl)cc1C(F)(F)F)n1ccnc1`, the Potency result is “inactive”.

With `N#Cc1c(-c2ccc(Cl)cc2)[nH]c(C(F)(F)F)c1Br`, the Potency is 0.969 µM (active).

As to `C[C@@H]1O[C@@H](O[C@@H]2C=C3CC[C@@H]4[C@H](CC[C@]5(C)[C@@H](c6ccc(=O)oc6)CC[C@]45O)[C@@]3(C)CC2)[C@H](O)[C@H](O)[C@H]1O`, the Potency is 0.0841 µM (active).

Take `CCCCCCCCCCCCCCC(Br)C(=O)O` (centres undefined): the Potency entry was “inactive”.

Take `Fc1ccc(Oc2ccnc3cc(Cl)cc(Cl)c23)cc1`: the Potency entry is “inactive”.

Turning to `CCN(CC)c1c([N+](=O)[O-])cc(C(F)(F)F)c(N)c1[N+](=O)[O-]`, the Potency entry was “inactive”.

Consider `CNC(C)Cc1ccc2c(c1)OCO2` (centres undefined), for which the Potency result was “inactive”.

Consider `CC[C@H]1C[C@@H]2C[C@H]3c4[nH]c5ccc(OC)cc5c4CCN(C2)[C@@H]13`, for which the Potency result is “inactive”.

With `CN(C)CCc1c[nH]c2ccc(O)cc12`, the Potency result was “inactive”.

As to `c1ccc2c(c1)OCC(C1=NCCN1)O2` (centres undefined), the Potency was 21.1 µM (active).

With `CC(C)(O)c1cnn2c(-c3ccc(F)c(-c4c(F)cccc4C#N)c3)cnc2n1`, the Potency entry is “inactive”.

Turning to `CC(C)CCCCCCCOP(=O)(Oc1ccccc1)Oc1ccccc1`, the Potency entry is “inactive”.

On to `C[C@]12CC[C@H](O)C[C@H]1CC[C@@H]1[C@@H]2C[C@@H](O)[C@]2(C)[C@@H](C3=CC(=O)OC3)CC[C@]12O`, for which the Potency was 1.22 µM (active).

For a further test the target is unchanged. As to the kind of experiment: qHTS assay to identify small molecule agonists of the constitutive androstane receptor (CAR) signaling pathway (AID 1224839). Further: nearly all actives have a fitted effect of over 15% in size. The following applies: HepG2 hCAR CYP2B6-luciferase, agonist mode, 24 h; series mostly up to 92.4 µM. In short, it runs like this: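 A 15-concentration quantitative screen uses HepG2 cells co-transfected stably with human CAR and CYP2B6-2.2kb reporter. Treatment lasts 24 h with 0.75 uM PK11195 final present; ONE-Glo luminescence is the signal.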
For `Nc1ccc(Cc2ccc(N)c(Cl)c2)cc1Cl`, the Potency was 16.7 µM (active).

In the case of `CCCCCCCCc1ccc(O)cc1`, the Potency is 48.9 µM (active).

On to `CC(=O)O[C@H]1CC[C@@]2(C)C(=CC[C@@H]3[C@@H]2CC[C@]2(C)C(=O)CC[C@@H]32)C1`, for which the Potency entry is “inactive”.

With `Nc1ccc(Sc2ccc(N)cc2)cc1`, the Potency is 34.4 µM (active).

As to `O=CC(Br)(Br)Br`, the Potency entry is “inactive”.

For `O=C(CCl)C(Cl)Cl`, the Potency entry is “inactive”.

On to `CC(C)(C)c1cc([N+](=O)[O-])cc(C(C)(C)C)c1O`, for which the Potency was 5.45 µM (active).

As to `Oc1c(Br)c(Br)c(Br)c(Br)c1Br`, the Potency result was “inactive”.

Consider `CC(C)N1C(=O)N(c2ccccc2)CSC1=NC(C)(C)C`, for which the Potency is 24.3 µM (active).

Take `N#Cc1ccc(O)cc1`: the Potency entry was “inactive”.

Take `CCCCOCN(C(=O)CCl)c1c(CC)cccc1CC`: the Potency is 27.3 µM (active).

Take `CC(C)Oc1cccc(NC(=O)c2ccccc2C(F)(F)F)c1`: the Potency was 61.1 µM (active).

As for `CCCOCC(=Nc1ccc(Cl)cc1C(F)(F)F)n1ccnc1`, the Potency is 48.5 µM (active).

Take `N#Cc1c(-c2ccc(Cl)cc2)[nH]c(C(F)(F)F)c1Br`: the Potency result is “inactive”.

As for `C[C@@H]1O[C@@H](O[C@@H]2C=C3CC[C@@H]4[C@H](CC[C@]5(C)[C@@H](c6ccc(=O)oc6)CC[C@]45O)[C@@]3(C)CC2)[C@H](O)[C@H](O)[C@H]1O`, the Potency result is “inactive”.

As for `CCCCCCCCCCCCCCC(Br)C(=O)O` (centres undefined), the Potency result is “inactive”.

Turning to `Fc1ccc(Oc2ccnc3cc(Cl)cc(Cl)c23)cc1`, the Potency is 27.3 µM (active).

`CCN(CC)c1c([N+](=O)[O-])cc(C(F)(F)F)c(N)c1[N+](=O)[O-]`: the Potency is 48.6 µM (active).

`CNC(C)Cc1ccc2c(c1)OCO2` (centres undefined): the Potency entry is “inactive”.

For the molecule `CC[C@H]1C[C@@H]2C[C@H]3c4[nH]c5ccc(OC)cc5c4CCN(C2)[C@@H]13`, the Potency entry was “inactive”.

`Oc1cc(Cl)c(Cl)c(Cl)c1`: the Potency entry was “inactive”.

On to `CN(C)CCc1c[nH]c2ccc(O)cc12`, for which the Potency result is “inactive”.

Turning to `COc1cccc(C(=O)CCN[C@@H](C)[C@H](O)c2ccccc2)c1`, the Potency entry is “inactive”.

Regarding `c1ccc2c(c1)OCC(C1=NCCN1)O2` (centres undefined), the Potency entry was “inactive”.

In the case of `c1cc[c]([Sb]([c]2ccccc2)[c]2ccccc2)cc1`, the Potency was 15.4 µM (active).

`CC(C)(O)c1cnn2c(-c3ccc(F)c(-c4c(F)cccc4C#N)c3)cnc2n1`: the Potency entry was “inactive”.

For `CC(C)CCCCCCCOP(=O)(Oc1ccccc1)Oc1ccccc1`, the Potency was 27.4 µM (active).

For the molecule `C[C@]12CC[C@H](O)C[C@H]1CC[C@@H]1[C@@H]2C[C@@H](O)[C@]2(C)[C@@H](C3=CC(=O)OC3)CC[C@]12O`, the Potency result is “inactive”.

Tested on in the next test: not listed separately
The experiment in a line: qHTS assay to identify small molecule antagonists of the estrogen related receptor signaling pathway with the pleiotropic PPARgamma coactivator (PGC) from Tox21 10K library - cell viability counter screen (AID 1224840; active means well fitted cell-killing curve with a large enough effect in the repeat runs, not every such curve was filed as active; further: nearly all actives have a fitted effect of over 40% in size). To be noted: PGC/ERR reporter cells viability, CellTiter-Fluor, 17.5 h; series mostly up to 92.4 µM. In short, it runs like this: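 Multiplexed viability counter screen in the PGC/ERR cell line: cells treated with DMSO-dissolved compounds for 17.5 hours at 37 C, then viability measured as CellTiter-Fluor fluorescence.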
As for `CC(C)(C)C(O)/C(=C\c1ccc(Cl)cc1Cl)n1cncn1` (centres undefined), the Potency was 58.7 µM (active).

`CC(=O)[O-].[Tl+]`: the Potency result is “inactive”.

On to `CC(=O)O[C@H]1CC[C@@]2(C)C(=CC[C@@H]3[C@@H]2CC[C@]2(C)C(=O)CC[C@@H]32)C1`, for which the Potency entry is “inactive”.

On to `CCC(C)c1cc([N+](=O)[O-])cc([N+](=O)[O-])c1OC(=O)C=C(C)C` (centres undefined), for which the Potency is 30.6 µM (active).

For the molecule `ClC1=C(Cl)[C@]2(Cl)[C@@H]3[C@@H]4C[C@@H]([C@H]5O[C@@H]45)[C@@H]3[C@@]1(Cl)C2(Cl)Cl`, the Potency is 61.1 µM (active).

For the molecule `N#Cc1ccc(O)cc1`, the Potency result is “inactive”.

`CCCCOCN(C(=O)CCl)c1c(CC)cccc1CC`: the Potency entry was “inactive”.

On to `CC(C)Oc1cccc(NC(=O)c2ccccc2C(F)(F)F)c1`, for which the Potency result is “inactive”.

Turning to `N#Cc1c(-c2ccc(Cl)cc2)[nH]c(C(F)(F)F)c1Br`, the Potency is 1.54 µM (active).

For the molecule `CCCCCCCCCCCCCCC(Br)C(=O)O` (centres undefined), the Potency result was “inactive”.

Regarding `CNC(C)Cc1ccc2c(c1)OCO2` (centres undefined), the Potency entry was “inactive”.

As to `S=C=Nc1cccc2ccccc12`, the Potency entry is “inactive”.

In the case of `CN(C)CCc1c[nH]c2cccc(O)c12`, the Potency entry is “inactive”.

`CN(C)CCc1c[nH]c2ccc(O)cc12`: the Potency entry was “inactive”.

As to `COc1cccc(C(=O)CCN[C@@H](C)[C@H](O)c2ccccc2)c1`, the Potency entry was “inactive”.

With `c1ccc2c(c1)OCC(C1=NCCN1)O2` (centres undefined), the Potency was 21.1 µM (active).

As for `CC(C)(O)c1cnn2c(-c3ccc(F)c(-c4c(F)cccc4C#N)c3)cnc2n1`, the Potency entry is “inactive”.

With `COc1ccc(N)cc1N`, the Potency is 28.2 µM (active) and inactive.

As to `CC(C)CCCCCCCOP(=O)(Oc1ccccc1)Oc1ccccc1`, the Potency entry was “inactive”.
